Laboratory results reported in PMC4336329 (PLoS ONE, 2015).
Among all 310,000 compounds or so, about 14,000 (4.5%) showed an effect of 50% or more. Effects have a minus sign here. The full list was thinned out, with strong results kept by preference.

Biological target: human ether-à-go-go-related gene (hERG) potassium channel (human, UniProt Q12809)
Assay: primary screen, population patch clamp on CHO cells stably expressing hERG; higher = less effect of the substance
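Further: peak tail current of the secondary pulse compared with the same well before compound.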

Sequence of human ether-à-go-go-related gene (hERG) potassium channel (Q12809 whole entry, looked up): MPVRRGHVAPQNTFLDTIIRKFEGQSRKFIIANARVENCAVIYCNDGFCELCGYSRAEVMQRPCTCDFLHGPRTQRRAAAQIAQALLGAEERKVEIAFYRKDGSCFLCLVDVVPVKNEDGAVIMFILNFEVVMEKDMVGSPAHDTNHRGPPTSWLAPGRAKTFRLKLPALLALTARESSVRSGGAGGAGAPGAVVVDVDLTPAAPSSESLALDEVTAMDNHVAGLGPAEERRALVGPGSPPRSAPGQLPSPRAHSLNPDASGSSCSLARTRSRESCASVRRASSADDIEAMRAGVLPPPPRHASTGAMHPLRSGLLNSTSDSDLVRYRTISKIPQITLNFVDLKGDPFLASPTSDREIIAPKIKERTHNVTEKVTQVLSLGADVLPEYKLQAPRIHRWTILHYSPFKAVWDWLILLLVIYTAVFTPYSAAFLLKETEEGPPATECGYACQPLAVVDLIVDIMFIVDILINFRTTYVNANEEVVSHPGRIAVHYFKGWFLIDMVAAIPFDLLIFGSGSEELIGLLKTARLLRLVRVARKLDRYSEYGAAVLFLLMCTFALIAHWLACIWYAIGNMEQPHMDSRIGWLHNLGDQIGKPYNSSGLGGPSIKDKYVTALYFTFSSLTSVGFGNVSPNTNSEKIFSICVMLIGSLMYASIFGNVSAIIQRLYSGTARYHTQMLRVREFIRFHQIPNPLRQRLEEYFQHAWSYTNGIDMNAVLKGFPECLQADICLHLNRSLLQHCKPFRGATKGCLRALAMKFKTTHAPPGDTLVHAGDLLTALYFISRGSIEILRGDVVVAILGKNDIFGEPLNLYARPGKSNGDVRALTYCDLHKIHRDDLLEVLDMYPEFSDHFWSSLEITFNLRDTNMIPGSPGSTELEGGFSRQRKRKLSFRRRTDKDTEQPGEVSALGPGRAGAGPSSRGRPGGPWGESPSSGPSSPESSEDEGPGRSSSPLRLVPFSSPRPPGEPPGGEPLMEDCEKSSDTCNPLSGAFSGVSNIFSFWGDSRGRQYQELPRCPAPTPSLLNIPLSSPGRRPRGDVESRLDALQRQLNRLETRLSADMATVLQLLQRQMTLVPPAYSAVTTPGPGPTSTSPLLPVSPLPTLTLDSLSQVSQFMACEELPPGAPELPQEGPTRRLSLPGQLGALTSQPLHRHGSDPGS

Compound	hERG current change (%, negative = inhibition) at 10uM [%]
O=C(NCCCc1ccccc1)C1CCN(S(=O)(=O)c2ccc(F)cc2)CC1	-60.7
COc1ccc(CC2(CO)CCN(Cc3ccncc3)CC2)cc1	-21.2
COc1ccc(C(=O)OCC(=O)NC(C)CCc2ccccc2)cc1OC (centres unmarked)	0.524
Cc1ccc(C(c2nnnn2CCc2ccccc2)N2CCC(C)CC2)cc1.Cl (centres unmarked)	13.8
COc1ccccc1C(=O)NNc1ncc(C)s1.Cl	-0.745
CCN(CC)S(=O)(=O)c1cccc(NC(=O)CNc2cccc(S(=O)(=O)N3CCCC3)c2)c1	5.46
O=C(Nc1cccc(Cl)c1Cl)c1snnc1-c1ccccc1	7.74
Cc1ccc(CN2CCN(CCCn3cccn3)CC2CCO)cc1 (centres unmarked)	-66.9
COc1ccc(/C=N/NC(=O)c2cc(-c3cccn3C)n[nH]2)cc1OC	-27.5
O=C(CCC(=O)N1CCOc2ccc(Cl)cc21)NCCN1CCOCC1	3.97
Fc1ccc(CNc2nc(-c3cccnc3)nc3ccccc23)cc1	-50.4
COc1ccc(C(=O)Nc2ccc(N3CCN(C(C)=O)CC3)cc2)cc1[N+](=O)[O-]	11.7
CC(/C=C/c1ccco1)=N/NC(=O)OC(C)(C)C	3.46
CCOC(=O)C1=C(C)N=c2s/c(=C\c3ccc(OCC(=O)O)cc3)c(=O)n2C1c1ccccc1OC (centres unmarked)	12.8
CC(CN(C)Cc1ccccc1)OC(=O)c1ccc2c(c1)OCCO2.Cl (centres unmarked)	5.15
CCOC(=O)C1=NN(C(=O)c2ccccc2)C(O)(c2ccc(C)cc2)C1 (centres unmarked)	-17.2
O=C(Nc1ccccc1N1CCOCC1)c1ccc(F)c(S(=O)(=O)N2CCOCC2)c1	-12.6
Cc1cc(Br)ccc1NC(=O)C1CCN(S(=O)(=O)c2cnc[nH]2)CC1	8.88
Cc1ccc(-c2noc(CCCN3C(=O)c4ccccc4C3=O)n2)cc1	9.03
CC(=O)OCCCN1C(=O)c2cccc3cc(Br)cc(c23)C1=O	4.74
Cc1cc(N2CCN(Cc3nc(-c4ccc(F)cc4)oc3C)CC2)cc(C)n1	-53.8
C/C=C(\C)CN1CCN(c2cccc(C)c2C)CC1	-3.49
O=C(C1CCCN(S(=O)(=O)c2ccccc2)C1)N1CCCCCC1 (centres unmarked)	-2.74
COc1cccc(N2CCN(S(=O)(=O)c3cccc4cccnc34)CC2)c1	15.5
COc1ccc(CN2CCN(CCCc3ccccc3)C(CCO)C2)cc1OC (centres unmarked)	-72.8

Compound	hERG current change (%, negative = inhibition) at 10uM [%]
COc1cccc(-n2ccnc2SCC(=O)Nc2cc(C)on2)c1	14.1
CCOc1ccc(CN(C(=O)/C=C/c2ccco2)C2CCS(=O)(=O)C2)cc1 (centres unmarked)	-31.6
Nc1nc(N2CCCCC2)nc(N2CCCCC2)n1	-78.2
CCN(CC)S(=O)(=O)c1ccc(C(C)NC(=O)C2CCCN2C(=O)c2cccs2)cc1 (centres unmarked)	-15.5
O=C(c1ccncc1)N1CCCC(N2CCN(c3ccc(F)cc3)CC2)C1 (centres unmarked)	-44.6
CCOC(=O)c1cnc2c(ccc3ccccc32)c1NCCCN(C)C	-47
COCC(C)n1c(C)cc(C(=O)CSc2nnnn2C2CCCC2)c1C (centres unmarked)	-33.2
O=C(NC(=S)N1CCCCC1c1cccnc1)c1ccccc1 (centres unmarked)	4.5
N#Cc1cc(Nc2c(N)nc[nH]c2=O)c([N+](=O)[O-])cc1C#N	8.95
O=C(Nn1cnc2ccccc2c1=O)c1ccccc1	12.7
O=C(NCc1ccncc1)Nc1cc(Cl)ccc1Cl	-8.6
CC(=O)N[C@@H](C)c1nc2ccccc2n1CCCN1CCN(c2nc(-c3ccc(C)cc3)cs2)CC1	-56.2
O=C(CNC(=O)c1ccccc1F)N/N=C/c1cc(Br)ccc1OCc1ccccc1	-3.96
COC(=O)C1=C(C)N(c2cccc3ccccc23)C(=O)C1	-6.64
CCCN1Cc2cccc(C(=O)NC(CC(=O)OCC)c3ccc(OCC)c(OC)c3)c2C1=O (centres unmarked)	-31.2
CCC1Oc2ccccc2N(CC(=O)NCCCN2CCN(Cc3ccccc3)CC2)C1=O (centres unmarked)	-42
CCOC(=O)N1CCN(C(=O)c2cc3c(-c4cccc(OC)c4)nn(C)c3s2)CC1	-35.6
O=C(CSc1nnc(-c2ccc(Cl)cc2)n1-c1ccc(Cl)cc1)N/N=C/c1ccco1	-41.7
O=[N+]([O-])c1cc(/C=N/O)ccc1Oc1ccccc1Cl	-16
Cn1nc(C(=O)N2CCN(S(=O)(=O)c3ccccc3)CC2)c2ccccc2c1=O	-23
COc1ccc(C2c3ccc(O)cc3Oc3ncn4nc(-c5ccccn5)nc4c32)cc1 (centres unmarked)	17.9
CCOc1ccc(C(=O)Nc2ccc(N3CCCC3)cc2)cc1	3.89
Cc1ccc(NC(=O)CNC(=O)c2cccs2)c(O)c1	15.1
O=C(NCC(c1ccco1)N1CCc2ccccc2C1)c1ccc(Cl)cc1 (centres unmarked)	-47.8
CC1CCCC(C)N1C(=O)Cn1cc(C#N)c2ccccc21 (centres unmarked)	9.8
